Data on 36 compounds can be found in the supplement of paper PMC3414501.

Where a name gives a salt, the structure may show the parent alone.
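Wherever HIS4 meiotic recombination assay sensitivity score (z-score vs DMSO controls) is given: active if sensitivity score above 5.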

The subject of the first assay is S. cerevisiae NKY1551 his4x/his4B, sporulating. In words: HIS4 meiotic recombination assay sensitivity score (z-score vs DMSO controls); higher = stronger inhibition of sporulation/recombination, active = hit call of the paper.
On to `CC(Oc1c(Cl)cccc1Cl)C1=NCCN1` (stereo not given) [Lofexidine hydrochloride] (stock concentration (mM, diluted 1:100): 10), for which the “HIS4 meiotic recombination assay sensitivity score” value was 1.48 (inactive).

Consider `O=C1CC[C@@H](C(=O)N2CSC[C@H]2C(=O)O)N1` [Pidotimod] (stock concentration (mM, diluted 1:100): 10), for which the “HIS4 meiotic recombination assay sensitivity score” value was -0.31 (inactive).

For the compound `C#C[C@]1(O)CC[C@H]2[C@@H]3[C@H](C)CC4=C(CCC(=O)C4)[C@H]3CC[C@@]21C` [Tibolone] (stock concentration (mM, diluted 1:100): 10), the “HIS4 meiotic recombination assay sensitivity score” value is 1.06 (inactive).

`CC1(C)S[C@@H]2[C@H](/N=C/N3CCCCCC3)C(=O)N2[C@H]1C(=O)O` [Mecillinam] (stock concentration (mM, diluted 1:100): 10): the “HIS4 meiotic recombination assay sensitivity score” value is -0.86 (inactive). Regarding `CCCc1nc2c(C)cc(-c3nc4ccccc4n3C)cc2n1Cc1ccc(-c2ccccc2C(=O)O)cc1` [Telmisartan] (stock concentration (mM, diluted 1:100): 10), the “HIS4 meiotic recombination assay sensitivity score” value was -1.16 (inactive). Take `C[N+]1(C)CCC(OC(=O)C(O)(c2ccccc2)C2CCCC2)C1` (stereo not given) [Glycopyrrolate] (stock concentration (mM, diluted 1:100): 10): the “HIS4 meiotic recombination assay sensitivity score” value was -0.65 (inactive). Still for that read-out and setting: in the case of `CCOC(=O)C1=C(C)NC(C)=C(C(=O)OCC)C1c1ccccc1/C=C/C(=O)OC(C)(C)C` [Lacidipine] (stock concentration (mM, diluted 1:100): 10) it was 0.32 (inactive); in that of `Cn1nnc2c(C(N)=O)ncn2c1=O` [Temozolomide] (stock concentration (mM, diluted 1:100): 10), -0.54 (inactive); in that of `CC1CNc2c(cccc2S(=O)(=O)N[C@@H](CCCNC(=N)N)C(=O)N2CC[C@@H](C)C[C@@H]2C(=O)O)C1` (stereo not given in full) [Argatroban] (stock concentration (mM, diluted 1:100): 10.1), 0.32 (inactive).

As for `CC(C)(C)NCC(O)c1ccc(O)c(CO)c1` (stereo not given) [Salbutamol sulfate] (stock concentration (mM, diluted 1:100): 9.7), the “HIS4 meiotic recombination assay sensitivity score” value was -0.65 (inactive).

Turning to `Nc1ccc2cn[nH]c2c1` [6-Aminoindazole] (stock concentration (mM, diluted 1:100): 10), the “HIS4 meiotic recombination assay sensitivity score” value was -0.24 (inactive). Same read-out and setting: the value for `CN1CCN(C2=Nc3cc(F)ccc3Cc3ccccc32)CC1` [Fluperlapine] (stock concentration (mM, diluted 1:100): 10) was -1.76 (inactive). `C[C@H]1[C@H](OC(=O)CCC(=O)O)O[C@@H]2O[C@@]3(C)CC[C@H]4[C@H](C)CC[C@@H]1[C@@]24OO3` [Artesunate] (stock concentration (mM, diluted 1:100): 10): the “HIS4 meiotic recombination assay sensitivity score” value was 0.08 (inactive).

With `Cc1sc(N)c(C(=O)c2cccc(C(F)(F)F)c2)c1C` (stock concentration (mM, diluted 1:100): 10), the “HIS4 meiotic recombination assay sensitivity score” value was 1.22 (inactive). Take `CN(CCO)CC(O)Cn1cnc2c1c(=O)n(C)c(=O)n2C` (stereo not given) [Xanthinol nicotinate] (stock concentration (mM, diluted 1:100): 10): the “HIS4 meiotic recombination assay sensitivity score” value is -0.61 (inactive). `CN(C)CCc1c[nH]c2ccc(Cn3cncn3)cc12` [Rizatriptan benzoate] (stock concentration (mM, diluted 1:100): 10): the “HIS4 meiotic recombination assay sensitivity score” value was -0.35 (inactive).

A further assay concerns S. cerevisiae AD1-9 (efflux-pump deficient), vegetative growth in YPD. In words: growth sensitivity score (doubling time z-score vs DMSO controls); higher = slower growth, strongly negative scores also mark growth inhibition (complete suppression), active = hit call of the paper. The method in brief:
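Rich medium in microtiter plates was seeded with Saccharomyces cerevisiae strains BY4741 and AD1-9 at an OD600 of 0.065, and compounds were added as a 1:100 dilution of DMSO stock. A Tecan GENios reader recorded optical density every 15 min for 24 hours, with eight solvent-only wells in each experiment. Average doubling time was the time to reach a set generation point divided by generation number. The growth sensitivity score was the compound mean minus the solvent-only mean, divided by the solvent-only standard deviation.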
For `CN(CCOc1ccc(CC2SC(=O)NC2=O)cc1)c1ccccn1` (stereo not given) [Rosiglitazone maleate] (stock concentration (mM, diluted 1:100): 7.6), the growth sensitivity score was 2.19 (active). The same measure, in the same setting: the value for `COCC1=C(C(=O)OC(C)OC(=O)OC(C)C)N2C(=O)[C@@H](NC(=O)/C(=N\OC)c3csc(N)n3)[C@H]2SC1` (stereo not given in full) [Cefpodoxime proxetil] (stock concentration (mM, diluted 1:100): 7.7) was -0.15 (inactive); that for `CCOC(=O)[C@H](CCc1ccccc1)N[C@H]1CCc2ccccc2N(CC(=O)O)C1=O` [Benazepril hydrochloride] (stock concentration (mM, diluted 1:100): 9.2) was 1.33 (inactive); that for `CNNCc1ccc(C(=O)NC(C)C)cc1` [Procarbazine hydrochloride] (stock concentration (mM, diluted 1:100): 8.6) was -0.84 (inactive). Same read-out and setting: in the case of `CC(C)[C@H](N)C(=O)OCCOCn1cnc2c(=O)nc(N)[nH]c21` [Valaciclovir hydrochloride] (stock concentration (mM, diluted 1:100): 9) it was -0.28 (inactive); in that of `O=C(O[C@@H]1Cc2c(O)cc(O)cc2O[C@@H]1c1cc(O)c(O)c(O)c1)c1cc(O)c(O)c(O)c1` [Epigallocatechin gallate] (stock concentration (mM, diluted 1:100): 10), -3.35. For `CN(C)CCCSc1ccccc1NC(=O)/C=C/c1ccccc1` [Cinanserin] (stock concentration (mM, diluted 1:100): 10), the growth sensitivity score was 41.8 (active). On the same count and under the same terms, in the case of `C=CC1=C(C(=O)O)N2C(=O)[C@@H](NC(=O)/C(=N\O)c3csc(N)n3)[C@H]2SC1` [Cefdinir] (stock concentration (mM, diluted 1:100): 10) it was -1.07 (inactive); in that of `NC1CCN(c2cccc(Cl)n2)CC1` (stock concentration (mM, diluted 1:100): 10), -0.47 (inactive). Same read-out and setting: in the case of `CN(Cc1cnc2nc(N)nc(N)c2n1)c1ccc(C(=O)N[C@@H](CCC(=O)O)C(=O)O)cc1` [Methotrexate] (stock concentration (mM, diluted 1:100): 14.6) it was -2.15; in that of `CC(=O)OCC(CCn1cnc2cnc(N)nc21)COC(C)=O` [Famciclovir] (stock concentration (mM, diluted 1:100): 10), -0.2 (inactive); in that of `CN(C)CCC(c1ccc(Cl)cc1)c1ccccn1` (stereo not given) [Chlorpheniramine] (stock concentration (mM, diluted 1:100): 10), -0.6 (inactive). On the same count and under the same terms, in the case of `CC(C)c1ccc2c(c1)c(SC(C)(C)C)c(CC(C)(C)C(=O)O)n2Cc1ccc(Cl)cc1` [Tocris-1311] (stock concentration (mM, diluted 1:100): 10) it was 6.29 (active); in that of `CSc1nc2cc(Cl)c(Oc3cccc(Cl)c3Cl)cc2[nH]1` [Triclabendazole] (stock concentration (mM, diluted 1:100): 10), 74.8 (active); in that of `O=C1c2c(O)cc(O)cc2OC(c2ccc(O)c(O)c2)C1O` (stereo not given) [Taxifolin] (stock concentration (mM, diluted 1:100): 10), -0.46 (inactive). In the case of `CCN(CC)CC(=O)Nc1c(C)cccc1C` [Lidocaine] (stock concentration (mM, diluted 1:100): 9.6), the growth sensitivity score was -0.9 (inactive).

For the compound `CC(=O)SCC(Cc1ccccc1)C(=O)NCC(=O)OCc1ccccc1` (stereo not given) [Acetorphan] (stock concentration (mM, diluted 1:100): 10), the growth sensitivity score was 22.1 (active). On the same count and under the same terms, in the case of `O=c1n(CCCN2CCN(c3cccc(Cl)c3)CC2)nc2ccccn12` [Trazodone hydrochloride] (stock concentration (mM, diluted 1:100): 10) it was -3.23; in that of `CC(N/C(=N\C#N)Nc1ccncc1)C(C)(C)C` (stereo not given) [Pinacidil monohydrate] (stock concentration (mM, diluted 1:100): 10), -0.96 (inactive); in that of `C=CC1=C(C(=O)O)N2C(=O)[C@@H](NC(=O)/C(=N\OCC(=O)O)c3csc(N)n3)[C@H]2SC1` [Cefixime trihydrate] (stock concentration (mM, diluted 1:100): 10), -1.39 (inactive).

As for `CC(Oc1c(Cl)cccc1Cl)C1=NCCN1` (stereo not given) [Lofexidine hydrochloride] (stock concentration (mM, diluted 1:100): 10), the growth sensitivity score was -0.79 (inactive). Turning to `O=C1CC[C@@H](C(=O)N2CSC[C@H]2C(=O)O)N1` [Pidotimod] (stock concentration (mM, diluted 1:100): 10), the growth sensitivity score is 0.59 (inactive). Still for that read-out and setting: the value for `C#C[C@]1(O)CC[C@H]2[C@@H]3[C@H](C)CC4=C(CCC(=O)C4)[C@H]3CC[C@@]21C` [Tibolone] (stock concentration (mM, diluted 1:100): 10) was 10.2 (active); that for `CC1(C)S[C@@H]2[C@H](/N=C/N3CCCCCC3)C(=O)N2[C@H]1C(=O)O` [Mecillinam] (stock concentration (mM, diluted 1:100): 10) was -0.02 (inactive); that for `CCCc1nc2c(C)cc(-c3nc4ccccc4n3C)cc2n1Cc1ccc(-c2ccccc2C(=O)O)cc1` [Telmisartan] (stock concentration (mM, diluted 1:100): 10) was 43.7 (active).

On to `C[N+]1(C)CCC(OC(=O)C(O)(c2ccccc2)C2CCCC2)C1` (stereo not given) [Glycopyrrolate] (stock concentration (mM, diluted 1:100): 10), for which the growth sensitivity score is -0.14 (inactive).

On to `CCOC(=O)C1=C(C)NC(C)=C(C(=O)OCC)C1c1ccccc1/C=C/C(=O)OC(C)(C)C` [Lacidipine] (stock concentration (mM, diluted 1:100): 10), for which the growth sensitivity score was 10.2 (active).

As for `Cn1nnc2c(C(N)=O)ncn2c1=O` [Temozolomide] (stock concentration (mM, diluted 1:100): 10), the growth sensitivity score was -0.09 (inactive). On the same count and under the same terms, the value for `CC1CNc2c(cccc2S(=O)(=O)N[C@@H](CCCNC(=N)N)C(=O)N2CC[C@@H](C)C[C@@H]2C(=O)O)C1` (stereo not given in full) [Argatroban] (stock concentration (mM, diluted 1:100): 10.1) was -2.07.
